Laboratory results taken from the supplement of paper PMC10849652.
The full data set covers some 8,800 targets. This sample favours those with a hit. About 0.5% of all pairs of compound and target were hits.

How the values were obtained:
Test in all cases: log2 fold change, soluble protein after heating vs DMSO (PISA); higher = thermal stabilisation; K562 lysate, 10 uM; active = over 0.2 and 3.5 SD of the protein, either way, in both replicates (recomputed)
[1] = compound: C1=CC=C(C=C1)[C@H](COC2=CC3=C(C=C2)NC(=O)N3)NC(=O)C4=CC=CN(C4=O)CC5=CC(=C(C=C5)F)F
In short: (§1)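 Quantification was by TMTpro 16plex LC-MS/MS with equalised channel sums, applied to the supernatant after 21,000xg for 90 min. Samples were crude K562 extract at 1 mg/mL protein in PBS pH 7.4 with 1 mM MgCl2, treated with 10 μM compound for 30 min, heated for 3 min across 48°C-58°C, pooled and brought to 0.5% NP-40 at 4°C. Values are log-two fold changes in thermal stability relative to solvent controls, from duplicates.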

[2] = compound: CC1=C(SC2=C1C(=N[C@H](C3=NN=C(N32)C)CC(=O)N)C4=CC=C(C=C4)Cl)C
In short: as §1

[3] = compound: CC1=C2C(=CC=C1)N=C(N(C2=O)C3=CC=CC=C3C)CN4C=NC5=C(N=CN=C54)N
In short: as §1

[4] = compound: Cc1sc2c(c1C)C(c1ccc(Cl)cc1)=N[C@@H](CC(=O)OC(C)(C)C)c1nnc(C)n1-2
In short: as §1

[5] = compound: c1ccc([C@@H]2C[C@H]2NC2CCNCC2)cc1
In short: as §1

Measured: log2 fold change

HIST2H2BC (UniProt Q6DN03)
inactive: [1] -0.03 | [2] 0.065 | [3] 0.014 | [4] 0.003 | [5] 0.165

GIT1 (UniProt Q9Y2X7)
UniProt Q9Y2X7, sequence (Q9Y2X7 whole entry, looked up): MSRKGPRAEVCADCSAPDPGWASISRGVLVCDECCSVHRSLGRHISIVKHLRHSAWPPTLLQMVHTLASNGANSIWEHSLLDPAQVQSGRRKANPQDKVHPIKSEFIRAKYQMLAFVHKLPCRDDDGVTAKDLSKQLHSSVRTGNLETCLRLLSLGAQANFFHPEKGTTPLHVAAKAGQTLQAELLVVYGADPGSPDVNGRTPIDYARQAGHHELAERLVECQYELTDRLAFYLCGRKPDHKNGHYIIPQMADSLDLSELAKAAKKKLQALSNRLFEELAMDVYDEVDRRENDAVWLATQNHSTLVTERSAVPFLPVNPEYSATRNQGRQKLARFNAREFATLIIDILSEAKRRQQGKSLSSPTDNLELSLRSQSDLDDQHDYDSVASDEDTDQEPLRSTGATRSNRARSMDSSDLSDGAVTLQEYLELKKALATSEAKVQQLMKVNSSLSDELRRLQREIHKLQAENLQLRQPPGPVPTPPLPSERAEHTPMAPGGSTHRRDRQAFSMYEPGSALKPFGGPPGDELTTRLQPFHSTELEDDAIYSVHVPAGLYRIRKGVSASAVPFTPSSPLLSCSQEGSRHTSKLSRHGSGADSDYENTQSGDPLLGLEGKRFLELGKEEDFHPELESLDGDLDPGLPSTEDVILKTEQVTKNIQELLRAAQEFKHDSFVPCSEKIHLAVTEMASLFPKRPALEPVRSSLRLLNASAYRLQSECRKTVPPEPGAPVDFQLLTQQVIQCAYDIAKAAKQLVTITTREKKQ
inactive: [1] 0.013 | [2] -0.008 | [3] 0.009 | [4] 0.093 | [5] 0.073

GRK6 isoform 2 (UniProt P43250)
inactive: [1] 0.086 | [2] -0.034 | [3] -0.135 | [4] 0.084 | [5] -0.018

HSD17B10 (UniProt Q99714)
inactive: [1] -0.006 | [2] 0.062 | [3] 0.03 | [4] 0.022 | [5] 0.003

IMMT (UniProt Q16891)
UniProt Q16891, sequence (Q16891 whole entry, looked up): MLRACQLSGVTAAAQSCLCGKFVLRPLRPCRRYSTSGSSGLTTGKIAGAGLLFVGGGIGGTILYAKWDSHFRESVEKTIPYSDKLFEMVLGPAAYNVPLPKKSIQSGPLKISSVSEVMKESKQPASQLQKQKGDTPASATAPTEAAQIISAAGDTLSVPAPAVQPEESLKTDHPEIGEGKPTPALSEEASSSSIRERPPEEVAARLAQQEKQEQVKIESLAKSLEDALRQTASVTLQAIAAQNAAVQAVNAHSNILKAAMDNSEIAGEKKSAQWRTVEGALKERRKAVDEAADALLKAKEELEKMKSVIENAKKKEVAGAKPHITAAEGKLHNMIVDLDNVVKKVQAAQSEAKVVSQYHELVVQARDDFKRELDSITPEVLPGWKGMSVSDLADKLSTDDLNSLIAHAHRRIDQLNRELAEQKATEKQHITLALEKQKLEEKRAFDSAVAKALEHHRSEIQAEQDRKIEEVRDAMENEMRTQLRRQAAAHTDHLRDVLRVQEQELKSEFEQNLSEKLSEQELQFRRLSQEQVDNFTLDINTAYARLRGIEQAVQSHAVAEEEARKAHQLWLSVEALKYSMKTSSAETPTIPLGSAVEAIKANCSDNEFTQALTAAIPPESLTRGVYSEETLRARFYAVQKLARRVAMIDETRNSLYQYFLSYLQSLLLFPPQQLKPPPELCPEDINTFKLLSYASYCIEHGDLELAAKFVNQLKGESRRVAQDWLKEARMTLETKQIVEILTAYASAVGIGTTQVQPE
inactive: [1] -0.089 | [2] 0.016 | [3] 0.017 | [4] 0.022 | [5] 0.038

INTS7 (UniProt Q9NVH2)
inactive: [1] -0.06 | [2] 0.007 | [3] 0.016 | [4] 0.009 | [5] -0.001

HMGB1 (UniProt P09429)
inactive: [1] 0.053 | [2] -0.048 | [3] 0.032 | [4] 0.056 | [5] 0.115

GYPA (UniProt P02724)
inactive: [1] 0.071 | [2] -0.055 | [3] -0.002 | [4] 0.138 | [5] 0.236

GPX4 (UniProt P36969)
UniProt P36969, sequence (P36969 whole entry, looked up): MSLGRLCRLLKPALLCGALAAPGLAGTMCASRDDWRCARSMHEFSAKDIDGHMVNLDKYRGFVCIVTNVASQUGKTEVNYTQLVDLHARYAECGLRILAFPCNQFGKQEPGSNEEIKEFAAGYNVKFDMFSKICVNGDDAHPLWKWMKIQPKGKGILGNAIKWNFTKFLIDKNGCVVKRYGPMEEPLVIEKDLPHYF
inactive: [1] 0.018 | [2] -0.01 | [3] 0.036 | [4] -0.03 | [5] 0.048

ITM2B (UniProt Q9Y287)
active: [3] 0.43
inactive: [1] -0.019 | [2] -0.032 | [4] 0.058 | [5] -0.027

GSTZ1 (UniProt G3V4T6)
inactive: [1] 0.035 | [2] 0.002 | [3] -0.036 | [4] 0.062 | [5] -0.042

HSD17B12 (UniProt Q53GQ0)
inactive: [1] -0.127 | [2] -0.006 | [3] 0.059 | [4] 0.031 | [5] -0.108

KIAA0930 isoform 2 (UniProt Q6ICG6)
inactive: [1] 0.3 | [2] -0.034 | [3] -0.051 | [4] 0.07 | [5] 0.031

IMPDH2 (UniProt H0Y4R1)
inactive: [1] -0.048 | [2] 0 | [3] -0.077 | [4] -0.018 | [5] -0.203

INTS8 (UniProt Q75QN2)
inactive: [1] 0.021 | [2] -0.085 | [3] -0.002 | [4] 0.023 | [5] 0.081

GNE isoform 2 (UniProt Q9Y223)
inactive: [1] -0.072 | [2] 0.006 | [3] 0.023 | [4] 0.007 | [5] 0.06

KCTD20 (UniProt Q7Z5Y7)
inactive: [1] -0.031 | [2] -0.011 | [3] 0.097 | [4] -0.009 | [5] 0.078

HNRNPLL (UniProt Q8WVV9)
inactive: [1] 0.018 | [2] 0.028 | [3] 0.007 | [4] 0.022 | [5] 0.036

HIST2H2AA3 (UniProt Q6FI13)
inactive: [1] 0.017 | [2] 0 | [3] -0.111 | [4] 0.268 | [5] 0.277

GOLPH3 (UniProt Q9H4A6)
UniProt Q9H4A6, sequence (Q9H4A6 whole entry, looked up): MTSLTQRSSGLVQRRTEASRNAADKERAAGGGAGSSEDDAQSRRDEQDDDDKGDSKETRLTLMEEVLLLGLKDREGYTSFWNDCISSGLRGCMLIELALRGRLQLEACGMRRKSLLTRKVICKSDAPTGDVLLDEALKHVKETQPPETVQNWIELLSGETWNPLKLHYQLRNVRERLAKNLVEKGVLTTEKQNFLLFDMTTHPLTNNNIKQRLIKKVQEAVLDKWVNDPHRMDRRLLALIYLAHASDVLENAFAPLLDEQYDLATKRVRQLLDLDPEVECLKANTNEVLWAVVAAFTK
inactive: [1] -0.067 | [2] 0.018 | [3] 0.022 | [4] -0.089 | [5] 0.008

KDM5C (UniProt P41229)
UniProt P41229, sequence (P41229 whole entry, looked up): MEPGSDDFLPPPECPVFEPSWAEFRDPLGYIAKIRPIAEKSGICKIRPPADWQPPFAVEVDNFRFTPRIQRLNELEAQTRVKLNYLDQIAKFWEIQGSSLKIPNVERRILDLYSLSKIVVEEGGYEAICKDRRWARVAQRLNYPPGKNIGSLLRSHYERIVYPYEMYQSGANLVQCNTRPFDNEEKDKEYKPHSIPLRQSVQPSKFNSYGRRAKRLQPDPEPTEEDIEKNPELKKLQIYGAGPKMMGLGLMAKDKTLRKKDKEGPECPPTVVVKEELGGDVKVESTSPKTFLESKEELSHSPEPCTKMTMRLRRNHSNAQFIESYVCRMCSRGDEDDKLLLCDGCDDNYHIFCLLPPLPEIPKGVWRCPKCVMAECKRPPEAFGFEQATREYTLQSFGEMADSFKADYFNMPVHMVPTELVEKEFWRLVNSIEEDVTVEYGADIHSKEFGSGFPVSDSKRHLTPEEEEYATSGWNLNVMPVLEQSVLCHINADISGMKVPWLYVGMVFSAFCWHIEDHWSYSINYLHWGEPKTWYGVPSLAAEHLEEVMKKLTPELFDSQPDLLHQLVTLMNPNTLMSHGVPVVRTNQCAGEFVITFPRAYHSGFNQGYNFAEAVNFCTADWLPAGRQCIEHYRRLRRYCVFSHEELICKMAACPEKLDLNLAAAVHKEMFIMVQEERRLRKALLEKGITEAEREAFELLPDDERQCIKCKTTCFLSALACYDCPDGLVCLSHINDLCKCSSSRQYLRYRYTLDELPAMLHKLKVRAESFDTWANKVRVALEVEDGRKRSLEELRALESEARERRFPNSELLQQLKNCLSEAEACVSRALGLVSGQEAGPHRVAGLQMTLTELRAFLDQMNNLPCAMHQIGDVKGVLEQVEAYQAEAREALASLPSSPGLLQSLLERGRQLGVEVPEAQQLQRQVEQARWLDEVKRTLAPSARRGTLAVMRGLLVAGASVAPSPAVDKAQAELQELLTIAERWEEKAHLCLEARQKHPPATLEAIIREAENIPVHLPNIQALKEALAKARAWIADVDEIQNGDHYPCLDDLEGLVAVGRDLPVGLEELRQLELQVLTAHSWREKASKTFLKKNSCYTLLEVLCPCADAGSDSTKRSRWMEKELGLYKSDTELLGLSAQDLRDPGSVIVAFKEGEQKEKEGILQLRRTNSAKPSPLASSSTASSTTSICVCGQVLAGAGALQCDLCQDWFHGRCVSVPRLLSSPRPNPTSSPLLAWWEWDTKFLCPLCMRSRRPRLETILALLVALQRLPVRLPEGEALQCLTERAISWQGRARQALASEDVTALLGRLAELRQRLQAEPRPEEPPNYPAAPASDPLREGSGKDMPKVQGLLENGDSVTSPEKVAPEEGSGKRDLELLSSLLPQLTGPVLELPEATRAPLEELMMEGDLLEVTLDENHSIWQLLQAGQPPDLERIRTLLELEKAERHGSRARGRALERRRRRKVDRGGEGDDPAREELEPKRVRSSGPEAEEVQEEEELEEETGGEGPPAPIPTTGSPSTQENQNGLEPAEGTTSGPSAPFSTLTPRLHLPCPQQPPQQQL
inactive: [1] -0.01 | [2] 0 | [3] 0.008 | [4] -0.01 | [5] 0.032

INTS3 (UniProt Q68E01)
UniProt Q68E01, sequence (Q68E01 whole entry, looked up): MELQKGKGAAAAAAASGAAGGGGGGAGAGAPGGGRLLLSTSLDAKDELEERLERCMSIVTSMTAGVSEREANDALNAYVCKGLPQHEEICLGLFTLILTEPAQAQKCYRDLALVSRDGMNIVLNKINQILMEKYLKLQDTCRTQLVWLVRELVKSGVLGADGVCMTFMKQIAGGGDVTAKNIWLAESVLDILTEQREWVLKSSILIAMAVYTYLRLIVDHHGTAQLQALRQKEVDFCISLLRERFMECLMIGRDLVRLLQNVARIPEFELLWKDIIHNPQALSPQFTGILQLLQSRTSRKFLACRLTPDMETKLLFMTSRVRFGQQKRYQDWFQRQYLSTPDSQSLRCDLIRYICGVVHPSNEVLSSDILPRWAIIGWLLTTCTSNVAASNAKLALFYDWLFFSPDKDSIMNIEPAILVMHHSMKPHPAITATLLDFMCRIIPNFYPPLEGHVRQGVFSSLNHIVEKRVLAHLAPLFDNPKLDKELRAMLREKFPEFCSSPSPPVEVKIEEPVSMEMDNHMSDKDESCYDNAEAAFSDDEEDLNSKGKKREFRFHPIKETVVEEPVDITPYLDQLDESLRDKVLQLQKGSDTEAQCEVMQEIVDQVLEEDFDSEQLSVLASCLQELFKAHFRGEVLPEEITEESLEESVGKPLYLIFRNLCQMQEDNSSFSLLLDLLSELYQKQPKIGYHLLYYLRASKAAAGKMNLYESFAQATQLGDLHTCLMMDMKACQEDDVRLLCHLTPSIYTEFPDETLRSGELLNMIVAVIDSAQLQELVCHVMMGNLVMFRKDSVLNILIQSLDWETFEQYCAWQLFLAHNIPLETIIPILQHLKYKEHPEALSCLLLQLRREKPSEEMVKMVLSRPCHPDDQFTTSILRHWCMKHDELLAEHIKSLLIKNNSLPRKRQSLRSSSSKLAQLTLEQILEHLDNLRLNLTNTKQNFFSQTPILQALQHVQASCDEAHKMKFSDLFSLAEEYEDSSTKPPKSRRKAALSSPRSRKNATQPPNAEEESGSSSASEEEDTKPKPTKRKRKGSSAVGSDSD
inactive: [1] 0.017 | [2] 0.063 | [3] -0.043 | [4] -0.06 | [5] 0.074

HADH isoform 2 (UniProt Q16836)
UniProt Q16836, sequence (Q16836 whole entry, looked up): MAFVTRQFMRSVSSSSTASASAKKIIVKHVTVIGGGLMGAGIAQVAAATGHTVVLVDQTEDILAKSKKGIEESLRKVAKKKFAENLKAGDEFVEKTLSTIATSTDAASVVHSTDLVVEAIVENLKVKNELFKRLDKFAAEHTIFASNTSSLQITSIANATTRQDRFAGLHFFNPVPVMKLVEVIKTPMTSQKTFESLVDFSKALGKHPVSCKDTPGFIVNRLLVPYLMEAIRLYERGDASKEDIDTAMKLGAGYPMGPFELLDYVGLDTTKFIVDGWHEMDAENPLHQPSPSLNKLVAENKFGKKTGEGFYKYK
inactive: [1] 0.012 | [2] 0.004 | [3] -0.047 | [4] 0.013 | [5] 0.086

GSTP1 (UniProt P09211)
inactive: [1] -0.018 | [2] 0.004 | [3] -0.003 | [4] -0.017 | [5] 0.035
